# Results: article PMC12136788
# Where a chain is given by its changes, count along the chain named. Over roughly 5,800 sequences, “enrichment r” has its median near 0.68; the highest 2% begin near 11. The entries come from a sample that favours the highest values as a whole.
# B1: chr10:87814449:87814585:-|CDS|ENSG00000138138|unk|FALSE|bound_elsewhere (ssRNA)
# RNA: GGGAGUUCUACAGUCCGACGAUCUUUAAUUUUCCGUUUGACAAUAUUUGGUGCAGUGACAUACUUUACUAUCAAAUGGAUGGUAGAUGCAAUUGAUCCAACCAGAAAGCAAAAAGUAGAAGCUCAGAAACAGGUAUGAUUGAACAACAGAGGAUUGAGCAUCA
# B2: ENSG00000104805:stop:overlap|stop_codon|ENSG00000104805|stop_codon|NA|stop_codon (ssRNA)
# RNA: GGGAGUUCUACAGUCCGACGAUCAGUUGAAGGAGGUGUGGGAGGAGCUGGAUGGACUGGACCCCAACAGCAUCCCAAAGUGCUAGGAUUACAGGCGUGAGUCACUGCGCCCGGCCUCGAAAGCCCUUUCUCUAUGGUGGAUCACAACAGAGGAUUGAGCAUCA
# B3: chr2:45599705:45599806:-|CDS|ENSG00000068784|msi1|total|mutant (ssRNA)
# RNA: GGGAGUUCUACAGUCCGACGAUCCUCAUAUGUUCUCUUUGUGGUUUGACCGAACCGCUCUGUGGCUAUUGCUGAUACUGCUUCCGAAGACAGAAAAAAUAAAUUGGAUACUGUACAGACUCUGAAAACAGCCAAGACAAAACACAACAGAGGAUUGAGCAUCA
# B4: chr1:93365539:93365640:+|3pUTR|ENSG00000117505|unk|FALSE|unique (ssRNA)
# RNA: GGGAGUUCUACAGUCCGACGAUCAGGAGGCAAAAUUGCACCCUGUUGAAAACCACCACCUUAGAUCAUCUAGGUUUUACUUUUAGGAUAAGACACUUGAGGGAAAGGCUGUGAAACUGAACCUCUGUUAGAAGCAACACACAGCAACAGAGGAUUGAGCAUCA
# B5: chr2:171983412:171983537:+|3pUTR|ENSG00000128708|unk|total|mutant (ssRNA)
# RNA: GGGAGUUCUACAGUCCGACGAUCUGAUGACUUUAAUUUUAAAAUCUUGUGACAUUUUGCUUAUACUAAAAGUUAUCUAUCUUCCGUUGAAUAUUUUCUUUUGGAGAGAUUGUAUAUUUUAAAAUACUGUUCCGAGUUUAUGAGCAACAGAGGAUUGAGCAUCA
# B6: chr19:41330322:41331077:-|three_prime_utr|ENSG00000105329|control|control|control (ssRNA)
# RNA: GGGAGUUCUACAGUCCGACGAUCGUCUGCACUAUUCCUUUGCCCGGCAUCAAGGCACAGGGGACCAGUGGGGAACACUACUGUAGUUAGAUCUAUUUAUUGAGCACCUUGGGCACUGUUGAAGUGCCUUACAUUAAUGAACUCCAACAGAGGAUUGAGCAUCA
# B7: chr12:88196262:88196297:+|3pUTR|ENSG00000139324|msi1_unk|FALSE|overlapping (ssRNA)
# RNA: GGGAGUUCUACAGUCCGACGAUCUGUAUACUUGUUUUUAACUUUAAAUGUAAUUUUUAAUCAGGUAAAGUUUGACACAUGUAUAGCUACAUACACACAUUUUUAAUGGUGCUCAUAUAUACUGUAUUUUUUGUUGUUUAGUUUCAACAGAGGAUUGAGCAUCA
# B8: chr5:136976780:136976881:-|3pUTR|ENSG00000152377|msi1|FALSE|unique (ssRNA)
# RNA: GGGAGUUCUACAGUCCGACGAUCCUUAAAUUAGCAUGUUCCAAUCCAGUCGGCAUUGCCUGAAUACAGUAGCAUCAUACCUAUAGUUGGUCUUAGAUAAGAAAUGAACUACUUGAUAUAGCAAAGUCCUUUGGCUUCGUAAAUCAACAGAGGAUUGAGCAUCA
# B9: chr11:118396625:118396726:+|3pUTR|ENSG00000110344|msi1|FALSE|bound_elsewhere (ssRNA)
# RNA: GGGAGUUCUACAGUCCGACGAUCAACUUGACAAUGCUCCCCUGGCUUGCAGGAAAUUAUACUUAUUAUAGCAUCACCAAGUUUAGAAAUCAUCACUAAUUUUCACCCUCUGUUGUCUCUUCAUAUUCUUCUUCCUUUUCCUAACAACAGAGGAUUGAGCAUCA
# B10: chr12:48342538:48342639:-|3pUTR|ENSG00000167528|unk|FALSE|unique (ssRNA)
# RNA: GGGAGUUCUACAGUCCGACGAUCUUGUUAAACAUUUUGAGUAUCACUCUUGCAUACUGUUACUAUUAUAUUUUCUCUAUAUAUAGACAGAAAGGCCAUUUUAGAAUAUUAAAGGCUCUGAAAAUUUCUGCAGUAGACCCAACUCAACAGAGGAUUGAGCAUCA
# B11: chr12:50748518:50748596:+|3pUTR|ENSG00000066084|msi1_unk|FALSE|overlapping (ssRNA)
# RNA: GGGAGUUCUACAGUCCGACGAUCUCAAAUUCAAACUACAGUACUGUGUAAUUAUGUAUAAAGUUUUUUUAUUUAUUUGAAGUUAGACUAGAUAUACGUUUUUAAAUUUAACAUCUGGCUGGACAGUGUUCUAUUAACUCAUUGCAACAGAGGAUUGAGCAUCA
# B12: chr3:168010103:168010202:-|3pUTR|ENSG00000173905|msi1_unk|total|mutant (ssRNA)
# RNA: GGGAGUUCUACAGUCCGACGAUCGCUCAAACAUAAAUCUGCCUACUGAACUCCCGGAUAUUUAAUUACAAAAAUUAAGAACUCCGACUUUUUUAAAACUUUUGUAUCCGAAAUGCGCAUACAUUUAUAUGAAUAUAUUUUGAUCAACAGAGGAUUGAGCAUCA
# B13: chr5:24509697:24509799:-|CDS|ENSG00000040731|unk|FALSE|unique (ssRNA)
# RNA: GGGAGUUCUACAGUCCGACGAUCACUCGACUAUGAGAGCCGAAGACUUUAUACUCUGAAAGUCGAAGCAGAAAACACCCAUGUAGAUCCCCGUUUUUAUUACCUAGGACCAUUUAAAGAUACUACCAUAGUGAAAAUCUCUAUCAACAGAGGAUUGAGCAUCA
# B14: chr9:5123879:5124511:-|three_prime_utr|ENSG00000120210|control|control|control (ssRNA)
# RNA: GGGAGUUCUACAGUCCGACGAUCCUGGUAAAUUGGAUUGCCAUAUGCAGAAGAAUGAAACUGGACCCAUAUUUAUCACCAUAUAGAAAAAUUAACUCGAUCGAUUACAGACUUAAAUGUAAGAUCUGAAACUAGAAAAAUACUCAACAGAGGAUUGAGCAUCA
# B15: chr3:168010103:168010202:-|3pUTR|ENSG00000173905|msi1_unk|FALSE|overlapping (ssRNA)
# RNA: B12 RNA with C53U, C54A, C83U, C84A, C107U, C108A
# B16: chr3:64018827:64018930:-|CDS|ENSG00000163636|unk|FALSE|unique (ssRNA)
# RNA: GGGAGUUCUACAGUCCGACGAUCUGAACUCAUGGAUUAUAAAACAUUUGUGACUUAUACUGUCUAUGUCAGUAUGAUUGCCUUAGAAAGACCAGAUCUCAGGGAAAAGGUAAUGACCAAACUUUAAUACUCAAAUUUAAAGACCAACAGAGGAUUGAGCAUCA
# B17: chr6:105100707:105100870:-|3pUTR|ENSG00000112276|msi1|FALSE|unique (ssRNA)
# RNA: GGGAGUUCUACAGUCCGACGAUCUGAGAUAUAUAUUUUCACAGUCUUUUCUAGAUAUAUUAUUGUUUUAACUUAACAAAUCUUAGCAAUCUCUCAAUGCCUUUUCACUUAUUUUUUUCCAAGUUAUGAUUCUUUUUCCUCACACAACAGAGGAUUGAGCAUCA
# B18: chr6:105100707:105100870:-|3pUTR|ENSG00000112276|msi1|total|mutant (ssRNA)
# RNA: B17 RNA with U51C, A52C, U83C, A84C
# B19: chr20:59325757:59325866:+|3pUTR|ENSG00000124205|unk|FALSE|unique (ssRNA)
# RNA: GGGAGUUCUACAGUCCGACGAUCUUAUGUGGAUCUGUUCAAAGUAGUCACUGUAUAUACGUAUAGAGAGGUAGAUAGGUAGGUAGAUUUUAAAUUGCAUUCUGAAUACAAACUCAUACUCCUUAGAGCUUGAAUUACAUUUUUCAACAGAGGAUUGAGCAUCA
# B20: chr8:103442975:103443076:+|3pUTR|ENSG00000164934|msi1|FALSE|bound_elsewhere (ssRNA)
# RNA: GGGAGUUCUACAGUCCGACGAUCGGACUAGAUUAAUUGCAAACAUUUUAGUUAUAUGUGUAGAGCUUUAUUGUUACUCCUUUUAGCUACCCUGAAAAAUGAUCCUUAAAGGUGGCCUAGUUGGUAAGACUGUUUUAUCCUUAACAACAGAGGAUUGAGCAUCA
# Molecular target: T1, UNK ZnF1-6 (called full-length) (human, UniProt Q9C0B0 30-357)
# T1 sequence: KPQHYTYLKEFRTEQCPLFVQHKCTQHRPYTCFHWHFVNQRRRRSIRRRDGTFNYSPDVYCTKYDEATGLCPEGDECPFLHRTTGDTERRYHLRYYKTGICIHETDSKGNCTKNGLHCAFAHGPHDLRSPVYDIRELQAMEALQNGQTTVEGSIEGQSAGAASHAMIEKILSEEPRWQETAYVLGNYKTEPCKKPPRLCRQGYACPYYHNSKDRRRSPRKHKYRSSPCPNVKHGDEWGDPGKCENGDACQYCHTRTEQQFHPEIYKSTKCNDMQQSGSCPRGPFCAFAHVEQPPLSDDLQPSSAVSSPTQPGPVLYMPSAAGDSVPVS
# Experiment: nsRBNS (natural sequence RNA bind-n-seq); RBNS binding buffer (assumed for nsRBNS): 25 mM Tris pH 7.5, 150 mM KCl, 3 mM MgCl2, 0.01% Triton X-100, 500 ug/ml BSA, 20 U/ml SUPERase-In, 4 C; UNK is unkempt and MSI1 is Musashi-1; names of the RNAs are library labels; protein concentration not given here; high values mean tight binding
row,Binder,binding signal
1,B1,0.395 enrichment R
2,B2,0.682 enrichment R
3,B3,0.362 enrichment R
4,B4,5.47 enrichment R
5,B5,0.599 enrichment R
6,B6,2.74 enrichment R
7,B7,3.56 enrichment R
8,B8,8.89 enrichment R
9,B9,4.24 enrichment R
10,B10,3.54 enrichment R
11,B11,6.56 enrichment R
12,B12,3.17 enrichment R
13,B13,1.94 enrichment R
14,B14,21.7 enrichment R
15,B15,12.6 enrichment R
16,B16,0.48 enrichment R
17,B17,18.7 enrichment R
18,B18,3.08 enrichment R
19,B19,20.3 enrichment R
20,B20,6.96 enrichment R
